Data as given in the supplement of paper PMC8253809.
Several values for one entry are separate records, joined by “and”; a condition that tells them apart may be missing. Equal values may be shown once.

Experiments:
Experiment in all cases: growth inhibition (% activity, log2 RLU normalised to DMSO / staurosporine); higher = more growth inhibition
Conditions in all cases: 33 µM
[1] = tested on: DIPGX29 (H3.3 K27M diffuse intrinsic pontine glioma line)
In short: (§1)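 Approved drugs were tested in triplicate at a single final concentration of about 33 μM for 7 days at 37 °C, 5% CO2, on pHGG cell lines and H9-derived neural stem cells. Readout was CellTiter-Glo luminescence, log2-transformed and scaled per plate to % activity between solvent and positive control wells. The median over replicates gives the growth-inhibition value.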

[2] = tested on: DIPGX37 (H3.3 K27M diffuse intrinsic pontine glioma line)
In short: as §1

[3] = tested on: DIPGX7 (H3.3 K27M diffuse intrinsic pontine glioma line)
In short: as §1

[4] = tested on: DIPGX9 (diffuse intrinsic pontine glioma line)
In short: as §1

[5] = tested on: HGGX39 (paediatric high-grade glioma line)
In short: as §1

[6] = tested on: HGGX6 (H3.3 G34R paediatric high-grade glioma line)
In short: as §1

[7] = tested on: HNSC
In short: as §1

[8] = tested on: SUDIPGIV (diffuse intrinsic pontine glioma line)
In short: as §1

[9] = tested on: SUDIPGVI (diffuse intrinsic pontine glioma line)
In short: as §1

[10] = tested on: SUDIPGXIII (diffuse intrinsic pontine glioma line)
In short: as §1

| SMILES | growth inhibition [1] | growth inhibition [2] | growth inhibition [3] | growth inhibition [4] | growth inhibition [5] | growth inhibition [6] | growth inhibition [7] | growth inhibition [8] | growth inhibition [9] | growth inhibition [10] |
| --- | --- | --- | --- | --- | --- | --- | --- | --- | --- | --- |
| C[C@@H](Oc1cc(-c2cnn(C3CCNCC3)c2)cnc1N)c1c(Cl)ccc(F)c1Cl | 26.5% | 7.08% | 9.03% | 10.8% | 16.1% | 13.5% | 54.5% | 6.53% | 17.5% | 1.64% |
| CCOc1ccccc1OC(c1ccccc1)C1CNCCO1 (stereo not given) | 0.58% | 2.23% | -0.477% | 1.96% | 0.0675% | 0.362% | -1.38% | -0.307% | -0.0566% | 0.138% |
| NC[C@H]1CC[C@H](C(=O)O)CC1 | -0.318% | 1.11% | 0.868% | 1.09% | 2.3% | 0.25% | -0.348% | -1.18% | 0.626% | -0.00541% |
| CC(C)(S)[C@@H](N)C(=O)O | 0.657% | -0.325% | 5.5% | -0.781% | 0.519% | -2.1% | 45.1% | -0.3% | 0.273% | -1.43% |
| COC(=O)N/N=C/c1c[n+]([O-])c2ccccc2[n+]1[O-] | 2.48% | 4.18% | 1.83% | 0.689% | 2.31% | 0.191% | 4.92% | 3% | 5.18% | -3.09% |
| Cc1ccc(S(=O)(=O)NC(=O)NN2CC3CCCC3C2)cc1 (stereo not given) | 1.02% | 1.27% | 1.73% | 0.944% | 1.58% | -0.55% | 35.3% | 1.96% | -4.19% | 0.367% |
| CCCN(CCC)CCc1cccc2c1CC(=O)N2 | -1.21% | -2.23% | 1.15% | 0.189% | 2.83% | -2.51% | 0.584% | 0.852% | 2.13% | -0.826% |
| O=C(O)/C=C/c1ccc(Cn2ccnc2)cc1 | -4.29% and 0.0234% | -1.97% and 1.55% | -2.07% and 1.39% | -1.94% and 0.49% | -2.45% and 1.57% | -3.87% and 2.09% | 1.95% and -1.58% | -2.48% and 0.0369% | -6.52% and 1.83% | -0.879% and -16.2% |
| O=C(O)c1cn(-c2ccc(F)cc2)c2cc(N3CCNCC3)c(F)cc2c1=O | 1.77% | 0.654% | 2.46% | 2.37% | 4.02% | 3.31% | 1.3% | 4.25% | 3.85% | 0.944% |
| CN(C)C/C=C/C(=O)Nc1cc2c(Nc3ccc(F)c(Cl)c3)ncnc2cc1O[C@H]1CCOC1 | 21.1% | 8.76% | 29.6% | 14.3% | 11.5% | 47.5% | 59.4% | 10.9% | -0.744% | 0.97% |
| Cc1cccc(Nc2ccncc2S(=O)(=O)NC(=O)NC(C)C)c1 | -1.52% | 1.45% | -0.371% | -0.205% | 1.47% | -0.821% | -0.596% | -1.46% | 1.11% | 1.52% |
| O=S(=O)(O)Oc1ccc(C(c2ccc(OS(=O)(=O)O)cc2)c2ccccn2)cc1 | -1.54% | -1.27% | -2.88% | -1.22% | -0.859% | -1.53% | -1.57% | -2.15% | -2.91% | 0.476% |
| O=C(Oc1ccccc1C(=O)O)c1ccccc1O | -4.53% | -1.4% | 0.584% | -2.94% | -1.64% | -6.45% | 9.98% | -3.17% | -8.34% | -0.246% |
| Cc1ccnc2c1NC(=O)c1cccnc1N2C1CC1 | 0.291% | 2.43% | 0.516% | -1.16% | 0.921% | -1.94% | 2% | 1.95% | 0.484% | 0.637% |
| CC(=O)[C@H]1CC[C@H]2[C@@H]3CCC4=CC(=O)CC[C@]4(C)[C@H]3CC[C@]12C | 1.09% | 3.02% | 4.3% | 2% | 4.64% | 5.84% | 2.02% | -1.26% | 1.04% | 1.18% |
| Cc1ccc(O)c([C@H](CCN(C(C)C)C(C)C)c2ccccc2)c1 | -0.51% | 1.21% | -1.14% | 1.39% | 7.27% | -3.24% | 8.98% | 2% | 1.35% | -1.5% |
| C=C1/C(=C\C=C2/CCC[C@]3(C)[C@@H]([C@H](C)/C=C/[C@H](C)C(C)C)CC[C@@H]23)C[C@@H](O)C[C@@H]1O | 0.433% | 1.95% | 5.3% | 2.6% | 3.71% | 2.65% | 3.33% | 0.335% | 1.4% | 1.03% |
| CN(c1nccc(=O)[nH]1)C1CCN(c2nc3ccccc3n2Cc2ccc(F)cc2)CC1 | 2.38% | 2.96% | 2.33% | 1.85% | 4.67% | 3.86% | 1.95% | 0.631% | 3.14% | -15% |
